# Key:
# [1] = molecular target: T1, Serine/threonine-protein kinase ULK2 (Homo sapiens) (UniProt Q8IYT8); details: at 1 µM
# T1 sequence (whole entry): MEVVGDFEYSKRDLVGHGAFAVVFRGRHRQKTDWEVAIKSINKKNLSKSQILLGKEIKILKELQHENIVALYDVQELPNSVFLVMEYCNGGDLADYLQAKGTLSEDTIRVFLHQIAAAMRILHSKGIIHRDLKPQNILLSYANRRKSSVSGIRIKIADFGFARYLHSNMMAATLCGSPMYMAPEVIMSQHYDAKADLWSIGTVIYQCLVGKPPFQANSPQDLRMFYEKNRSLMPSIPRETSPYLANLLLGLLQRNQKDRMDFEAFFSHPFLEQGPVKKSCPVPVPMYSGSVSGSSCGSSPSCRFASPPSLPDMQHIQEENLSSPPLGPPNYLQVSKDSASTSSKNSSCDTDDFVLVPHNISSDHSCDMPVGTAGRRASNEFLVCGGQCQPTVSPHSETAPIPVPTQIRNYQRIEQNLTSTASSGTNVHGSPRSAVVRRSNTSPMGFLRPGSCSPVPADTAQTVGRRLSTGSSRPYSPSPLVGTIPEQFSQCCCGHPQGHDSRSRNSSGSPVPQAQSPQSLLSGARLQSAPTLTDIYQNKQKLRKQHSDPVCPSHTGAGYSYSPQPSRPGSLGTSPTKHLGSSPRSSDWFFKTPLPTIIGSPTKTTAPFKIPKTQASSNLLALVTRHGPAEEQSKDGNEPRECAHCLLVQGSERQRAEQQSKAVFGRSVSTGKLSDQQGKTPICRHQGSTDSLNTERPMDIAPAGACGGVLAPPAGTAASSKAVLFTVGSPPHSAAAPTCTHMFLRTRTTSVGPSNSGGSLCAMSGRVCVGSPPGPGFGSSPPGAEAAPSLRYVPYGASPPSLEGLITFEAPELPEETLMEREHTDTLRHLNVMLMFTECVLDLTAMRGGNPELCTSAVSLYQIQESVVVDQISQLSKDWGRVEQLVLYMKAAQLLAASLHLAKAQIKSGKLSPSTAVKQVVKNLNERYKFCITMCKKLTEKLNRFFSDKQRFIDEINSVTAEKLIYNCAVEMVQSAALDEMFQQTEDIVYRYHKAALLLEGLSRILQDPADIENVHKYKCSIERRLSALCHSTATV
# [2] = molecular target: T1, Serine/threonine-protein kinase ULK2 (Homo sapiens); details: at 10 µM
# [3] = molecular target: T2, Serine/threonine-protein kinase ULK3 (Homo sapiens) (UniProt Q6PHR2); details: at 1 µM
# T2 sequence (whole entry): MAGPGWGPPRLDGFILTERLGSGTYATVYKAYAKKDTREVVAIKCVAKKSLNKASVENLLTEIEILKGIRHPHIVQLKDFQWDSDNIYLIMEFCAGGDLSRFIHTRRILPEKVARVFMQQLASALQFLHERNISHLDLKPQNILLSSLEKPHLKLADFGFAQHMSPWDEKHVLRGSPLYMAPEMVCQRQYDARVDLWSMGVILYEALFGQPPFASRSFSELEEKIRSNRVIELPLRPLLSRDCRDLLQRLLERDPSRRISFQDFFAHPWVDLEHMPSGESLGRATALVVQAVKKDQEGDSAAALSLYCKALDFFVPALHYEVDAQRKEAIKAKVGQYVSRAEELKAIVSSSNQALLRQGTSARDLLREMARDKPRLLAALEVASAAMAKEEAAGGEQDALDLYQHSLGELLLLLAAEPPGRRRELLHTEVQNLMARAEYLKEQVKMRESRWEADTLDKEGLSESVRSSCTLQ
# [4] = molecular target: T2, Serine/threonine-protein kinase ULK3 (Homo sapiens); details: at 10 µM
# [5] = molecular target: Serine/threonine-protein kinase VRK2 (Homo sapiens) (UniProt Q86Y07); details: at 1 µM
# [6] = molecular target: Tyrosine-protein kinase Yes (Homo sapiens) (UniProt P07947); details: at 1 µM
# [7] = molecular target: Tyrosine-protein kinase Yes (Homo sapiens) (UniProt P07947); details: at 10 µM
# [8] = molecular target: T3, Tyrosine-protein kinase ZAP-70 (Homo sapiens) (UniProt P43403); details: at 10 µM
# T3 sequence (whole entry): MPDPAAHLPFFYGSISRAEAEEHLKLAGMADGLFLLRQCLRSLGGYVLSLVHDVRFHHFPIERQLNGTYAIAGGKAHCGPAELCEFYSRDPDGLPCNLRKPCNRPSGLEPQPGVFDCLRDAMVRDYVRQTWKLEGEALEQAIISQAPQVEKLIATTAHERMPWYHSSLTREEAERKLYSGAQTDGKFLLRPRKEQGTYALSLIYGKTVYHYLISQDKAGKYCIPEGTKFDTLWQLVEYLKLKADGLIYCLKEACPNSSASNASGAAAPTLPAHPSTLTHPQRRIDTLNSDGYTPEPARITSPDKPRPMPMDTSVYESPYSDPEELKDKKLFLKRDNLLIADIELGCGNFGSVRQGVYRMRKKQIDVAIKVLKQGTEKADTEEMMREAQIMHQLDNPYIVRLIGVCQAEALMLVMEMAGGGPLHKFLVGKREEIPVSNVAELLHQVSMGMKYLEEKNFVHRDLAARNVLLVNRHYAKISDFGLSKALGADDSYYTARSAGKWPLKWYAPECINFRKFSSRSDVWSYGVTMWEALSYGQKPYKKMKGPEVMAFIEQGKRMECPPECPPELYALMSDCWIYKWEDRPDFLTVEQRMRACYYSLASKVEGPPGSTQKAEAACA
# [9] = molecular target: RAF proto-oncogene serine/threonine-protein kinase (Homo sapiens) (UniProt P04049); details: at 1 µM
# [10] = molecular target: RAF proto-oncogene serine/threonine-protein kinase (Homo sapiens) (UniProt P04049); details: at 10 µM
# [11] = molecular target: Mast/stem cell growth factor receptor Kit (Homo sapiens) (UniProt P10721); details: at 1 µM
# Mast/stem cell growth factor receptor Kit (Homo sapiens), sequence (P10721 whole entry): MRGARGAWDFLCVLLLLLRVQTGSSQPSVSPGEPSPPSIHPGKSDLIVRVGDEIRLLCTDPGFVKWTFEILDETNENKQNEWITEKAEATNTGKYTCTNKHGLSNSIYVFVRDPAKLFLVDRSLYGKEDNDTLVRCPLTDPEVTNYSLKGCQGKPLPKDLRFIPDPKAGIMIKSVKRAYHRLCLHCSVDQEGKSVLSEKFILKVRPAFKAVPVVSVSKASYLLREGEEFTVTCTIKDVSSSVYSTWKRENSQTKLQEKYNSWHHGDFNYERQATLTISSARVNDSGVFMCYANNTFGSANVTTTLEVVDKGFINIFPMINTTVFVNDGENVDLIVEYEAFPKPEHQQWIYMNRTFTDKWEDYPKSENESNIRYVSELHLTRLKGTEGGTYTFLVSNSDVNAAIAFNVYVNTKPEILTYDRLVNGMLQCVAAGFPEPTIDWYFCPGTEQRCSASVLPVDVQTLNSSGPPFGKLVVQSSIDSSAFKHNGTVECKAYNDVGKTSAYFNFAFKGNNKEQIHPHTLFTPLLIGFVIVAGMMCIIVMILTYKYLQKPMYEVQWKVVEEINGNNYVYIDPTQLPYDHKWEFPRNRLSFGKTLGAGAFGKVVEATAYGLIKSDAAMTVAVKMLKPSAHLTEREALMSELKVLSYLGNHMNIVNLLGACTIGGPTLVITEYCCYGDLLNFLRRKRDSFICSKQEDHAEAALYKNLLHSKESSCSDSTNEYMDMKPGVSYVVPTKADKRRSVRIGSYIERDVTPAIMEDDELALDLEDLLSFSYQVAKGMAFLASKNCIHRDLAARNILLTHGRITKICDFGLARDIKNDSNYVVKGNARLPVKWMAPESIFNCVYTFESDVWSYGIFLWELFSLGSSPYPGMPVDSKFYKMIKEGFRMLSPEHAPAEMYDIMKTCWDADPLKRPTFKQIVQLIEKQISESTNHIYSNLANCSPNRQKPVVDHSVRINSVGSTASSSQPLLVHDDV
# [12] = molecular target: Mast/stem cell growth factor receptor Kit (Homo sapiens) (UniProt P10721); details: at 10 µM
# [13] = molecular target: Serine/threonine-protein kinase VRK2 (Homo sapiens) (UniProt Q86Y07); details: at 10 µM
# [14] = molecular target: Serine/threonine-protein kinase WNK2 (Homo sapiens) (UniProt Q9Y3S1); details: at 1 µM
# Serine/threonine-protein kinase WNK2 (Homo sapiens), sequence (Q9Y3S1 whole entry): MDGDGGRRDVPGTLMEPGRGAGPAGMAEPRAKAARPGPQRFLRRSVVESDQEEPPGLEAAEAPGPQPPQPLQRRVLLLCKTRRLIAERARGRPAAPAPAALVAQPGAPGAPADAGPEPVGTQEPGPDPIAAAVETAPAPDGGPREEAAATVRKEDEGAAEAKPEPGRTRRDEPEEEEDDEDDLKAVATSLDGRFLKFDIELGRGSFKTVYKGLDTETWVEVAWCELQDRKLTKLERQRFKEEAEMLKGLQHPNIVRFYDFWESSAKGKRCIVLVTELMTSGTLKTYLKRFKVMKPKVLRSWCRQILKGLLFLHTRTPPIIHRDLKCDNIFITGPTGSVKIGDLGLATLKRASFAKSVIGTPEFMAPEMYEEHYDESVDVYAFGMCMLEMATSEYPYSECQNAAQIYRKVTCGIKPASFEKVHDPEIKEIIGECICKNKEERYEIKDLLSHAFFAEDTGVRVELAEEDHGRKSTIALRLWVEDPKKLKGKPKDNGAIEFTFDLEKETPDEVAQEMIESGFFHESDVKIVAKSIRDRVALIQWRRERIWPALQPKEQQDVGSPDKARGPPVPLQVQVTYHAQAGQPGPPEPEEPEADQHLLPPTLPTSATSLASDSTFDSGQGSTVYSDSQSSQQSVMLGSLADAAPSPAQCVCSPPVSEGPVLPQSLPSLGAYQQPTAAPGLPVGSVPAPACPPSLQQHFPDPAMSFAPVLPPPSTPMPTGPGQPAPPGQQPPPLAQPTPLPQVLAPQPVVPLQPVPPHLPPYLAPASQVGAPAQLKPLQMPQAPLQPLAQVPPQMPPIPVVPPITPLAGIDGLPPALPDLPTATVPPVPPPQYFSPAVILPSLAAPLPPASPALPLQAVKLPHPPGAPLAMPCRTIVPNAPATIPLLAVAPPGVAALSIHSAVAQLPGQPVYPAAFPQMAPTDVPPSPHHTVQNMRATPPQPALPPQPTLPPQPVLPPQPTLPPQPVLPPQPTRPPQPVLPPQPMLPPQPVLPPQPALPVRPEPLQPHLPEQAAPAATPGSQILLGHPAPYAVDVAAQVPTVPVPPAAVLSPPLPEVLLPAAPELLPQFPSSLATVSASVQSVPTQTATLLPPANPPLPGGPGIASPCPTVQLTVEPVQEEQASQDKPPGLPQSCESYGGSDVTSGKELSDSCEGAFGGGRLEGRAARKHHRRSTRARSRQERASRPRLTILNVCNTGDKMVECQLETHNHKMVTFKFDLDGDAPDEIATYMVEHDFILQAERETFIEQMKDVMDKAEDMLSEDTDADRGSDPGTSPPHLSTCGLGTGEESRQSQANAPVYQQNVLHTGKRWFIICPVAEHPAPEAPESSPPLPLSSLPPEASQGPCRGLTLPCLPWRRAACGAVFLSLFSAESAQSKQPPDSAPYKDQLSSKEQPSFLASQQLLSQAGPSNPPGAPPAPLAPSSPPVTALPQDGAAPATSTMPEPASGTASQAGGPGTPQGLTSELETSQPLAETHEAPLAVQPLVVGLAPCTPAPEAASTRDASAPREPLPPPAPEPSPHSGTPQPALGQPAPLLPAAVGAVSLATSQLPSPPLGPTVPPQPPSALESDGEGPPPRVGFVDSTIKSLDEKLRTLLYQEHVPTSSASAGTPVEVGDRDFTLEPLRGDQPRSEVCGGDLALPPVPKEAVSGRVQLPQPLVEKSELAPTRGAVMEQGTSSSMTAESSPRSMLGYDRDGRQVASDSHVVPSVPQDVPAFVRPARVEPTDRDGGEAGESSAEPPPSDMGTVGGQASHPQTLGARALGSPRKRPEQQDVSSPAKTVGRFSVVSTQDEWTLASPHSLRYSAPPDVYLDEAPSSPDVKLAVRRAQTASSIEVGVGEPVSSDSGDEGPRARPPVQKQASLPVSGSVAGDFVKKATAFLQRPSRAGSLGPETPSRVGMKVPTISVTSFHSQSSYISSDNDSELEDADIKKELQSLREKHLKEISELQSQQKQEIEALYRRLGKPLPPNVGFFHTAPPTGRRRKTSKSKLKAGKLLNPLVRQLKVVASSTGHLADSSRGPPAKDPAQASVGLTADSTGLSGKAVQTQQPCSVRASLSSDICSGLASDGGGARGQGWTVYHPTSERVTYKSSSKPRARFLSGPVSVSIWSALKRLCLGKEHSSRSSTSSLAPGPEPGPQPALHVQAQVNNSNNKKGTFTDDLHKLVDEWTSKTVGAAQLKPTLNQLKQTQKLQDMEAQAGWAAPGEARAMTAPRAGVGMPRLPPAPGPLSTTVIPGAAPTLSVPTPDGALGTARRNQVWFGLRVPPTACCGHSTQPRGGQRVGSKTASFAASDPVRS
# [15] = molecular target: Serine/threonine-protein kinase WNK2 (Homo sapiens) (UniProt Q9Y3S1); details: at 10 µM
# [16] = molecular target: Serine/threonine-protein kinase WNK3 (Homo sapiens) (UniProt Q9BYP7); details: at 1 µM
# Serine/threonine-protein kinase WNK3 (Homo sapiens), sequence (Q9BYP7 whole entry): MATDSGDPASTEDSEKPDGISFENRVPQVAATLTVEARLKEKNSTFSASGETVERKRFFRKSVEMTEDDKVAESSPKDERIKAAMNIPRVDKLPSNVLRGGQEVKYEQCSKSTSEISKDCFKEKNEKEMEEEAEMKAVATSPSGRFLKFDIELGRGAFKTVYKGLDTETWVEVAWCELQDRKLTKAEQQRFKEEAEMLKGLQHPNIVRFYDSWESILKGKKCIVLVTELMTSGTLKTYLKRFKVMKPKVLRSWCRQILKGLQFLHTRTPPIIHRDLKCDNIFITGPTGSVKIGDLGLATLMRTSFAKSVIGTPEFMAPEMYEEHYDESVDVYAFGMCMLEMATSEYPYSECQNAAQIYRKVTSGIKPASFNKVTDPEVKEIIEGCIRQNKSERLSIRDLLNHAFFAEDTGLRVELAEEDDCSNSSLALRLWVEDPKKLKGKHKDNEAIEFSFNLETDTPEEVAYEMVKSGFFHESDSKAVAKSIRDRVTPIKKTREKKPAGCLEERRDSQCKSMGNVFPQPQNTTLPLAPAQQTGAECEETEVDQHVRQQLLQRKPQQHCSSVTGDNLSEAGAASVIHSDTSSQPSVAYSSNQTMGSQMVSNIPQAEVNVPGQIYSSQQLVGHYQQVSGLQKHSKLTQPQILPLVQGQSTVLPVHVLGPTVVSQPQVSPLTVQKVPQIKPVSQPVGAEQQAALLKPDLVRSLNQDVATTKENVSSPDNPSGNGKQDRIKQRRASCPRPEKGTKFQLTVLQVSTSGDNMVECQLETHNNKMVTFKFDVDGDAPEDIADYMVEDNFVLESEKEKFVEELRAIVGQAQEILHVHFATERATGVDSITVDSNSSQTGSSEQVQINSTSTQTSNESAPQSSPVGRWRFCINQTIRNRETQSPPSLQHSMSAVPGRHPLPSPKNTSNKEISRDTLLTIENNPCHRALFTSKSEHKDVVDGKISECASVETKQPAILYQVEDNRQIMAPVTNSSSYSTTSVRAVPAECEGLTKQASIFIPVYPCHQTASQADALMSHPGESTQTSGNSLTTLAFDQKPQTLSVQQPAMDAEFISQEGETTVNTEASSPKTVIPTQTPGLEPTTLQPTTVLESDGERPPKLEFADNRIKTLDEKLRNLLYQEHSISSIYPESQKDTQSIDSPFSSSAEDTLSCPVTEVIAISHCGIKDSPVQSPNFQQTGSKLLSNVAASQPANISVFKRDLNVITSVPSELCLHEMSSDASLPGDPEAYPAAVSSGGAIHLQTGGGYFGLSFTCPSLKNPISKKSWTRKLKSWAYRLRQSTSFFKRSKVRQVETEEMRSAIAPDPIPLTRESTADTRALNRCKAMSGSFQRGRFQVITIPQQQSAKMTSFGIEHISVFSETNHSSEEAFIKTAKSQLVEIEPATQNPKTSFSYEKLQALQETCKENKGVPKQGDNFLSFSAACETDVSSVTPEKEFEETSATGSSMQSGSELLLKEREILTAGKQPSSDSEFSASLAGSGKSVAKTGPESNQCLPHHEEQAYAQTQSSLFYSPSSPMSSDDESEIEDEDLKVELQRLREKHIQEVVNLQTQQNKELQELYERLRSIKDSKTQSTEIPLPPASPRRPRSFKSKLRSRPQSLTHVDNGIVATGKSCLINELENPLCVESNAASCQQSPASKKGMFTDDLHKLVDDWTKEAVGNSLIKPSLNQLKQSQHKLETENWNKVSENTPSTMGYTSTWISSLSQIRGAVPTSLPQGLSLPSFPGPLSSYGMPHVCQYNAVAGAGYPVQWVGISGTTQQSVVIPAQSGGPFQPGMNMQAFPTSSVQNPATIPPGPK
# [17] = molecular target: Serine/threonine-protein kinase WNK3 (Homo sapiens) (UniProt Q9BYP7); details: at 10 µM
# [18] = molecular target: T3, Tyrosine-protein kinase ZAP-70 (Homo sapiens); details: at 1 µM
# [19] = molecular target: Death-associated protein kinase 3 (Homo sapiens) (UniProt O43293); details: at 1 µM
# [20] = molecular target: Death-associated protein kinase 3 (Homo sapiens) (UniProt O43293); details: at 10 µM
compound,measurement,setting,value
c1cc(-c2cnn3cc(-c4ccc(OCCN5CCCCC5)cc4)cnc23)ccn1,residual activity,[1],50%
same,residual activity,[2],17%
same,residual activity,[3],84%
same,residual activity,[4],48%
same,residual activity,[5],119% (inactive)
same,residual activity,[6],7%
same,residual activity,[7],0%
same,residual activity,[8],101%
same,residual activity,[9],82%
same,residual activity,[10],47%
same,residual activity,[11],5%
same,residual activity,[12],2%
O=C1Nc2ccc3ncsc3c2/C1=C/c1c[nH]cn1,residual activity,[1],37%
same,residual activity,[2],6%
same,residual activity,[3],42%
same,residual activity,[4],7%
same,residual activity,[5],75% (inactive)
same,residual activity,[13],26%
same,residual activity,[14],89% (inactive)
same,residual activity,[15],57%
same,residual activity,[16],84% (inactive)
same,residual activity,[17],67%
same,residual activity,[6],52%
same,residual activity,[7],9%
same,residual activity,[18],102%
same,residual activity,[8],101%
same,residual activity,[19],68%
same,residual activity,[20],50%
same,residual activity,[9],48%
same,residual activity,[10],35%
same,residual activity,[11],25%
same,residual activity,[12],4%
N/C(=N\[N+](=O)[O-])N/N=C\c1ccc(-c2cccc([N+](=O)[O-])c2)o1,residual activity,[3],92%
same,residual activity,[4],88%
same,residual activity,[7],100%
same,residual activity,[18],99%
same,residual activity,[8],100%
same,residual activity,[9],88%
same,residual activity,[10],80%
COc1cc(OC)c(/C=C2\C(=O)Nc3ccccc32)c(OC)c1,residual activity,[2],99%
same,residual activity,[3],95%
same,residual activity,[4],95%
same,residual activity,[5],83% (inactive)
same,residual activity,[13],32%
same,residual activity,[14],89% (inactive)
same,residual activity,[15],78%
same,residual activity,[16],93% (inactive)
same,residual activity,[17],83%
same,residual activity,[7],78%
same,residual activity,[18],90%
same,residual activity,[8],82%
same,residual activity,[20],96%
same,residual activity,[9],67%
same,residual activity,[10],67%
same,residual activity,[11],98%
same,residual activity,[12],105%
CC[n+]1c(/C=C/N(C)c2ccccc2)n(-c2ccccc2)c2ccc(-c3nc4ccccc4s3)cc21,residual activity,[8],130%
CCc1nc(-c2ccc(OC)cc2)[nH]c1-c1ccncc1,residual activity,[1],115%
same,residual activity,[2],105%
same,residual activity,[5],113% (inactive)
same,residual activity,[13],101%
same,residual activity,[14],112% (inactive)
same,residual activity,[15],100%
same,residual activity,[17],108%
same,residual activity,[6],123%
same,residual activity,[7],101%
same,residual activity,[18],119%
same,residual activity,[8],121%
same,residual activity,[11],127%
same,residual activity,[12],104%
CC(C)[C@H](CO)Nc1nc(Nc2cccc(Cl)c2)c2ncn(C(C)C)c2n1,residual activity,[1],83%
same,residual activity,[2],39%
same,residual activity,[3],39%
same,residual activity,[4],7%
same,residual activity,[5],85% (inactive)
same,residual activity,[13],30%
same,residual activity,[14],91% (inactive)
same,residual activity,[15],46%
same,residual activity,[16],82% (inactive)
same,residual activity,[17],51%
same,residual activity,[6],4%
same,residual activity,[7],0%
same,residual activity,[19],96%
same,residual activity,[9],73%
same,residual activity,[10],43%
same,residual activity,[11],117%
same,residual activity,[12],98%
O=C(O)/C=C/c1cc(Br)c(Br)c(Br)c1Br,residual activity,[8],82%
Fc1ccc(-c2nc3n(c2-c2ccncc2)CCS3)cc1,residual activity,[8],124%
O=c1[nH]c2ccccc2n1C1CCN(Cc2ccc(-c3nc4cc5[nH]cnc5cc4nc3-c3ccccc3)cc2)CC1,residual activity,[1],108%
same,residual activity,[2],106%
same,residual activity,[3],100%
same,residual activity,[4],95%
same,residual activity,[5],109% (inactive)
same,residual activity,[13],93%
same,residual activity,[14],117% (inactive)
same,residual activity,[15],83%
same,residual activity,[16],116% (inactive)
same,residual activity,[17],85%
same,residual activity,[6],99%
same,residual activity,[7],73%
same,residual activity,[18],123%
same,residual activity,[8],98%
same,residual activity,[19],100%
same,residual activity,[20],95%
same,residual activity,[9],94%
same,residual activity,[10],109%
same,residual activity,[11],121%
same,residual activity,[12],87%
Nc1n[nH]c2nnc(-c3c(-c4ccccc4)nn4ccccc34)cc12,residual activity,[8],81%
COc1cc2ncnc(N3CCN(C(=O)Nc4ccc(Oc5ccccc5)cc4)CC3)c2cc1OC,residual activity,[8],98%
O=C(Nc1ccc(Cl)cc1)c1ccccc1NCc1ccncc1,residual activity,[8],142%
Cc1ccc(S(=O)(=O)/C=C/C#N)cc1,residual activity,[8],118%
CCN(CC)CCNC(=O)c1c(C)[nH]c(/C=C2\C(=O)Nc3ccc(Cl)cc32)c1C,residual activity,[8],77%
O=C(c1cc2cc(O)ccc2[nH]1)c1cc2cc(O)ccc2[nH]1,residual activity,[8],109%
O=C1NC(=O)/C(=C\c2ccc3nccnc3c2)S1,residual activity,[8],94%
COc1ccc(C(=O)Nc2sc3c(c2C(N)=O)CCCC3)cc1OC,residual activity,[8],114%
N#C/C(=C\c1ccc(O)c(O)c1)C(=O)NCc1ccccc1,residual activity,[8],129%
CCN(CC)CCCCN1c2ccccc2Oc2ccc(Cl)cc21,residual activity,[8],124%
COc1ccc2c(c1)c(C1=C(c3c[nH]c4ccccc34)C(=O)NC1=O)cn2CCCN(C)C,residual activity,[8],120%
Nc1ncnc2c1c(-c1ccc(Oc3ccccc3)cc1)cn2C1CCCC1,residual activity,[8],99%
Cn1nc2c3c(cccc31)C(=O)c1ccccc1-2,residual activity,[8],85%
Nc1ncnc2[nH]nc(Nc3ccc(F)cc3)c12,residual activity,[8],98%
CC(C)n1cnc2c(NCc3ccccc3)nc(NCCCO)nc21,residual activity,[8],119%
O=Nc1c(-c2c(O)[nH]c3ccccc23)[nH]c2ccccc12,residual activity,[8],91%
CNc1cc2c(Nc3cccc(Br)c3)ncnc2cn1,residual activity,[8],108%
COc1ccc(-c2cnc3c(-c4ccsc4)cnn3c2)cc1,residual activity,[8],128%
O=C1NC(=O)c2c1c1c3ccccc3[nH]c1c1[nH]c3cc(Br)ccc3c21,residual activity,[8],90%
COc1cc2ncnc(Nc3ccc(NC(=O)c4ccccc4)cc3)c2cc1OC,residual activity,[8],104%
Nc1nccc(-c2c(-c3ccc(F)cc3)ncn2C2CCNCC2)n1,residual activity,[8],124%
NC(=O)c1ccc(-c2nc(-c3ccc4c(c3)OCCO4)c(-c3ccccn3)[nH]2)cc1,residual activity,[8],86%

# Source: ChEMBL document CHEMBL2218924, “A broad activity screen in support of a chemogenomic map for kinase signalling research and drug discovery” (Biochem J, 2013)
